About 2,000 (36%) of roughly 5,500 compounds were called active. Inconclusive results (about 18%) are left out. Rule as the data show it: active = normalized growth mostly below about 0.91 (no sharp cut-off); inconclusive = no clear call, values can overlap the other calls; inactive = mostly above about 0.92. The list shows a part of the results.
Experiment: chemical genetic growth profiling, strain panel (AID 1159580);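 also: tested at 20 µM; growth read once vehicle control cultures reached saturation at 30 °C; 1 = growth at the plate median or of vehicle wells; lower values mean less growth of the strain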
Conditions: growth OD

Measured: normalized growth

CCOC([O-])=Nc1c[n+](N2CCOCC2)no1
inactive: S. cerevisiae deletion strains, locus YJR075W, strain HOC1, active compounds read low 1.01 | S. cerevisiae deletion strains, locus YKL009W, strain mrt4, active compounds read low 1.05 | S. cerevisiae deletion strains, locus YKL068W, active compounds read low 0.993 | S. cerevisiae deletion strains, locus YKL085W, strain MDH1 (second series), active compounds read low 1.04 | S. cerevisiae deletion strains, locus YKL085W, strain MDH1, active compounds read low 1.04 | S. cerevisiae deletion strains, locus YKL160W, strain elf1, active compounds read low 0.984 | S. cerevisiae deletion strains, locus YKL190W, strain CNB1, active compounds read low 1.01 | S. cerevisiae deletion strains, locus YKR001C, strain vps1, active compounds read low 0.976 | S. cerevisiae deletion strains, locus YKR026C, strain gcn3, active compounds read low 0.994 | S. cerevisiae deletion strains, locus YKR091W, strain srl3, active compounds read low 0.995 | S. cerevisiae deletion strains, locus YLL001W, strain dnm1, active compounds read low 0.988 | S. cerevisiae deletion strains, locus YLL026W, active compounds read low 0.993 | S. cerevisiae deletion strains, locus YLL041C, strain sdh2, active compounds read low 0.988 | S. cerevisiae deletion strains, locus YLR027C, strain aat2, active compounds read low 0.997 | S. cerevisiae deletion strains, locus YLR039C, strain RIC1, active compounds read low 1.02 | S. cerevisiae deletion strains, locus YLR058C, strain SHM2, active compounds read low 1.01 | S. cerevisiae deletion strains, locus YLR102C, strain apc9, active compounds read low 0.999 | S. cerevisiae deletion strains, locus YLR113W, strain HOG1, active compounds read low 1.01 | S. cerevisiae deletion strains, locus YLR221C, strain rsa3, active compounds read low 0.985 | S. cerevisiae deletion strains, locus YLR258W, strain gsy2, active compounds read low 0.999 | S. cerevisiae deletion strains, locus YLR262C, strain YPT6 (second series), active compounds read low 1.01 | S. cerevisiae deletion strains, locus YLR262C, strain YPT6, active compounds read low 1.05 | S. cerevisiae deletion strains, locus YLR268W, strain sec22, active compounds read low 0.964 | S. cerevisiae deletion strains, locus YLR320W, strain mms22, active compounds read low 0.987 | S. cerevisiae deletion strains, locus YLR330W, strain CHS5, active compounds read low 1.01 | S. cerevisiae deletion strains, locus YLR342W, strain FKS1 (second series), active compounds read low 1.02 | S. cerevisiae deletion strains, locus YLR342W, strain FKS1, active compounds read low 1 | S. cerevisiae deletion strains, locus YLR357W, strain rsc2, active compounds read low 0.984 | S. cerevisiae deletion strains, locus YLR370C, strain arc18, active compounds read low 0.982 | S. cerevisiae deletion strains, locus YLR371W, strain rom2, active compounds read low 0.994 | S. cerevisiae deletion strains, locus YLR384C, strain iki3, active compounds read low 0.994 | S. cerevisiae deletion strains, locus YLR418C, strain cdc73, active compounds read low 0.993 | S. cerevisiae deletion strains, locus YML016C, strain PPZ1, active compounds read low 1.02 | S. cerevisiae deletion strains, locus YML032C, strain rad52, active compounds read low 0.984 | S. cerevisiae deletion strains, locus YML120C, strain ndi1, active compounds read low 0.994 | S. cerevisiae deletion strains, locus YML124C, strain tub3, active compounds read low 1 | S. cerevisiae deletion strains, locus YMR058W, strain fet3, active compounds read low 0.995 | S. cerevisiae deletion strains, locus YMR078C, strain ctf18, active compounds read low 0.996 | S. cerevisiae deletion strains, locus YMR125W, strain sto1, active compounds read low 1.01 | S. cerevisiae deletion strains, locus YMR129W, active compounds read low 0.994 | S. cerevisiae deletion strains, locus YMR205C, strain PFK2, active compounds read low 0.995 | S. cerevisiae deletion strains, locus YMR223W, strain ubp8, active compounds read low 0.998 | S. cerevisiae deletion strains, locus YMR231W, strain pep5, active compounds read low 0.994 | S. cerevisiae deletion strains, locus YMR263W, strain SAP30, active compounds read low 1.02 | S. cerevisiae deletion strains, locus YMR307W, strain GAS1, active compounds read low 1.04 | S. cerevisiae deletion strains, locus YNL067W, strain RPL9B, active compounds read low 1 | S. cerevisiae deletion strains, locus YNL071W, strain lat1, active compounds read low 1 | S. cerevisiae deletion strains, locus YNL128W, strain TEP1, active compounds read low 1.01 | S. cerevisiae deletion strains, locus YNL153C, strain GIM3, active compounds read low 1 | S. cerevisiae deletion strains, locus YNL183C, strain NPR1, active compounds read low 0.999 | S. cerevisiae deletion strains, locus YNL209W, strain ssb2, active compounds read low 0.993 | S. cerevisiae deletion strains, locus YNL233W, strain BNI4, active compounds read low 1.02 | S. cerevisiae deletion strains, locus YNL248C, strain rpa49, active compounds read low 0.992 | S. cerevisiae deletion strains, locus YNL250W, strain rad50, active compounds read low 0.982 | S. cerevisiae deletion strains, locus YNL271C, strain bni1, active compounds read low 0.981 | S. cerevisiae deletion strains, locus YNL298W, strain CLA4, active compounds read low 0.982 | S. cerevisiae deletion strains, locus YNL307C, strain MCK1, active compounds read low 1.01 | S. cerevisiae deletion strains, locus YNL322C, strain KRE1 (second series), active compounds read low 0.99 | S. cerevisiae deletion strains, locus YNL322C, strain KRE1, active compounds read low 1.01 | S. cerevisiae deletion strains, locus YNR049C, strain mso1, active compounds read low 0.988 | S. cerevisiae deletion strains, locus YNR052C, strain pop2, active compounds read low 0.989 | S. cerevisiae deletion strains, locus YOL006C, strain TOP1, active compounds read low 1.03 | S. cerevisiae deletion strains, locus YOL012C, strain htz1 0.747 | S. cerevisiae deletion strains, locus YOL147C, strain pex11, active compounds read low 0.978 | S. cerevisiae deletion strains, locus YOR001W, strain rrp6, active compounds read low 1.01 | S. cerevisiae deletion strains, locus YOR061W, strain CKA2, active compounds read low 1.02 | S. cerevisiae deletion strains, locus YOR069W, strain VPS5, active compounds read low 1.01 | S. cerevisiae deletion strains, locus YOR070C, strain gyp1, active compounds read low 0.994 | S. cerevisiae deletion strains, locus YOR080W, strain dia2, active compounds read low 0.997 | S. cerevisiae deletion strains, locus YOR083W, strain WHI5, active compounds read low 0.988 | S. cerevisiae deletion strains, locus YOR106W, strain vam3, active compounds read low 1.01 | S. cerevisiae deletion strains, locus YOR136W, strain idh2, active compounds read low 0.993 | S. cerevisiae deletion strains, locus YOR144C, strain elg1, active compounds read low 0.991 | S. cerevisiae deletion strains, locus YOR184W, strain ser1, active compounds read low 1 | S. cerevisiae deletion strains, locus YOR231W, strain MKK1, active compounds read low 1.01 | S. cerevisiae deletion strains, locus YOR265W, strain rbl2, active compounds read low 0.991 | S. cerevisiae deletion strains, locus YOR270C, strain vph1, active compounds read low 1.04 | S. cerevisiae deletion strains, locus YOR290C, strain snf2, active compounds read low 0.992 | S. cerevisiae deletion strains, locus YOR316C, strain cot1, active compounds read low 0.998 | S. cerevisiae deletion strains, locus YPL051W, strain arl3, active compounds read low 0.995 | S. cerevisiae deletion strains, locus YPL055C, strain LGE1, active compounds read low 1.04 | S. cerevisiae deletion strains, locus YPL078C, strain atp4, active compounds read low 1 | S. cerevisiae deletion strains, locus YPL106C, strain sse1, active compounds read low 0.963 | S. cerevisiae deletion strains, locus YPL240C, strain hsp82, active compounds read low 0.981 | S. cerevisiae deletion strains, locus YPL241C, strain CIN2, active compounds read low 1.01 | S. cerevisiae deletion strains, locus YPL256C, strain CLN2, active compounds read low 1.04 | S. cerevisiae deletion strains, locus YPR119W, strain clb2, active compounds read low 0.994 | S. cerevisiae deletion strains, locus YPR141C, strain kar3, active compounds read low 0.983 | S. cerevisiae deletion strains, locus YPR163C, strain tif3, active compounds read low 0.984 | S. cerevisiae deletion strains, locus YPR167C, strain met16, active compounds read low 1 | S. cerevisiae deletion strains, strain wtn01, active compounds read low 0.98 | S. cerevisiae strains, strain wild type, active compounds read low 1.02

From PubChem BioAssay AID1159580 (chemical genetic matrix, 2015)
